Shown are actives, neighbours in structure and some others; about 18% of the full set was active somewhere.
TDP1 inh: qHTS Assay for Inhibitors of Tyrosyl-DNA Phosphodiesterase (TDP1) | Tyrosyl-DNA phosphodiesterase 1 (Homo sapiens), Q9NUW8 | recombinant TDP1, AlphaScreen DNA substrate cleavage | Potency, µM (top dose mostly 130 µM), inactives show at the highest dose activity change, negative = inhibition, actives largely listed as inhibitors | 0.28% of 350,000 active; also: potency is read from the fitted curve at half-maximal effect; nearly all actives have a fitted effect of over 40% in size
Target sequence (Q9NUW8 whole entry, looked up): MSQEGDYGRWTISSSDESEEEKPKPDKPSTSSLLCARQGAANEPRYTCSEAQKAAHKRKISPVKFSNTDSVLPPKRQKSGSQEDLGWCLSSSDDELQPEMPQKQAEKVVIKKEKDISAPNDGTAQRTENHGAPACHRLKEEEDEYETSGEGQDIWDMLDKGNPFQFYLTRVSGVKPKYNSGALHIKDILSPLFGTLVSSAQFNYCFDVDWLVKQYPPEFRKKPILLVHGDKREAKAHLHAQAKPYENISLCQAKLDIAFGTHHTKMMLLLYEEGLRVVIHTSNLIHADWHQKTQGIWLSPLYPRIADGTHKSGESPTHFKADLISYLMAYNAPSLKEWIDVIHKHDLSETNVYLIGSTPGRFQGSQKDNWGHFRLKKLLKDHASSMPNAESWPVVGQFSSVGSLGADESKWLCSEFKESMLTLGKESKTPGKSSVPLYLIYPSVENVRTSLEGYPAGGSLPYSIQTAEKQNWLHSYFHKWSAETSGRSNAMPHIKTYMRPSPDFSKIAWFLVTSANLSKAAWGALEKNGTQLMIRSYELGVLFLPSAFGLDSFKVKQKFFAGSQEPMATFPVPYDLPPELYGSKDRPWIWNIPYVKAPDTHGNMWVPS
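Recombinant human Tdp1 (E. coli-expressed, 1 nM final) preincubated with compounds 15 min at room temperature, then 5'-biotin/3'-phosphotyrosine-FITC DNA substrate (15 nM final) added for 5 min. AlphaScreen beads (10 ug/ml final) added 10 min; cleavage lowers signal.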
Six1-Eya2 inh: qHTS Assay for Inhibitors of the Six1/Eya2 Interaction. Homeobox protein SIX1 (Homo sapiens) + Protein phosphatase EYA2 (Homo sapiens), …. AlphaScreen GST-Six1/His-Eya2 binding, biochemical; stronger effect = lower value. activity change, % (concentration not given with the values). 0.56% of 360,000 active. AID 651725, 2012; in the data active = activity change below about -65%; inconclusive = mostly about -30% to -63%
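Compounds are tested against tagged Six1 and Eya2 proteins bridged by glutathione donor and nickel acceptor beads; after a one-hour incubation at 37 °C without light, AlphaScreen emission is recorded.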
IL1B secr inh: qHTS for Inhibitors of Inflammasome Signaling: IL-1-beta AlphaLISA Primary Screen. THP-1 LPS/ATP IL-1B secretion, AlphaLISA, 16 h; stronger effect = lower value. activity change, % at 57.5 µM. 4.7% of 360,000 active; in the data active = activity change below about -50%; inconclusive = mostly about -30% to -49%
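Secreted IL-1B measured by AlphaLISA bead assay after 16 h compound exposure of THP-1 cells; compounds (final up to 57.5 uM) added 1 h before LPS (250 ng/mL) and ATP (1.25 mM) stimulation; lower signal means less secretion.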
TDP1 cell noCPT: qHTS for Inhibitors of human tyrosyl-DNA phosphodiesterase 1 (TDP1): qHTS in cells in absence of CPT; DT40 Tdp1-/- hTDP1 cells, no CPT, ATP luminescence, 48 h; Potency, µM (top dose mostly 46.2 µM), for the others: top-dose activity change, negative = growth inhibition, usual class: inhibitors; 15% of 420,000 active; also: potency is read from the fitted curve at half-maximal effect; nearly all actives have a fitted effect of over 55% in size
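Growth kinetics read by CellTiter-Glo luminescence after ≥48 hr at 37 °C. Cells: DT40 Tdp1-/- stably carrying human TDP1, 400 per well, compound exposure in the absence of CPT (DMSO vehicle).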
DT40 TDP1 CPT: qHTS for Inhibitors of human tyrosyl-DNA phosphodiesterase 1 (TDP1): qHTS in cells in presence of CPT. Potency, µM (doses to about 46.2 µM), for inactives: at the highest dose activity change, negative = growth inhibition, actives largely listed as inhibitors. 12% of 420,000 active. AID 686979, 2013. chicken DT40 Tdp1-/-;hTDP1 cells + 20 nM CPT, ATP luminescence, 48 h; also: potency is read from the fitted curve at half-maximal effect; nearly all actives have a fitted effect of over 55% in size
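Cell growth measured by CellTiter-Glo luminescence after a minimum 48 h, 37 C compound exposure with 20 nM CPT in Tdp1-knockout DT40 cells stably expressing hTDP1, seeded 400/well; qHTS titration format.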
CtBP-E1A inh: qHTS Assay for Inhibitors of the CtBP/E1A Interaction; activity change, % (concentration not given with the values); 0.49% of 340,000 active; AlphaScreen GST-E1A/His-CtBP binding, 1536-well; stronger effect = lower value; in the data active = activity change below about -65%; inconclusive = mostly about -30% to -63%
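Homogeneous bead-based format: GST-tagged E1A captured on glutathione donor beads, His-tagged CtBP on nickel acceptor beads; compounds precede bead addition by 2 h at 37 °C.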
Numbers without * were called inactive; ? = inconclusive; . = no result shown; ! = repeats disagree; [ ] = remark or other dose. Unless noted, calls follow the shape of the dose curve; as a rule, active = well fitted curve in the direction sought with a large enough effect; inconclusive = small, poorly fitted or top-dose-only effect, or another doubt; inactive = no such curve, though single readings can be large; an effect the other way counts as inactive or inconclusive. % is scaled to controls: 0 for no effect and ±100 for the full control effect.

SMILES	TDP1 inh	Six1-Eya2 inh	IL1B secr inh	TDP1 cell noCPT	DT40 TDP1 CPT	CtBP-E1A inh
O=C(c1ccncc1)N1N=C(c2ccc(Br)cc2)CC1c1ccccc1O (centres undefined)	7%	-18	-63*	?	?	-8
NC(=O)c1cc2ccc(O)cc2oc1=NCc1ccccc1	1%	-5	-11	?	18µM*	-3
CC1(c2cc([N+](=O)[O-])cc([N+](=O)[O-])c2)CC(C)(C)N(C(=O)c2ccccc2)c2ccccc21 (centres undefined)	9%	?	0	16µM*	23µM*	?
CCOC(=O)CS(=O)(=O)c1ccccc1	3%	5	?	0%	-7%	0
O=C(C(=O)N1CCC(Cc2ccccc2)CC1)c1ccccc1	.	-1	11	16µM*	?	3
CCOC(=O)C1=C(C)N(C)C(C)=C(C(=O)OCC)C1c1ccc(C(=O)OC)cc1	-1%	16	?	15µM*	?	2
CCn1cc(C(=O)NCCCN(CC(C)C)CC(C)C)c(=O)c2cc(S(=O)(=O)N3CCc4ccccc4C3)ccc21	0%	.	.	-10%	8%	.
COc1ccc(CCN2C(=O)N(c3ccc(F)cc3)C(=O)C2CC(=O)Nc2ccc(OC)cc2)cc1 (centres undefined)	4%	.	.	?	12µM*	.
Cc1ccc(C(=O)Nc2c3c(nn2C(C)(C)C)CS(=O)(=O)C3)cc1[N+](=O)[O-]	1%	2	-21	14%	-7%	-7
Cc1ccc(OCc2cc(C(=O)N(CCO)Cc3cccs3)no2)cc1C	0%	-2	-62*	?	?	5
CC(C)(C)NC(=O)C[C@H]1C[C@H](C(=O)N2CCCCC2)[C@@]2(C)c3[nH]c4ccc(Cl)cc4c3CCN2C1=O	2%[56.1 µM]	-4	-23	21µM*	23µM*	-19
CC(=O)Nc1ccc(S(=O)(=O)Nc2nc3n(n2)C(c2ccccc2)C=C(c2ccc(Cl)cc2)N3)cc1 (centres undefined)	5%	.	.	-16%	4%	.
COc1cc(C(CCN2CCCC(C)C2)c2c(OC)cc(OC)c3c(-c4ccccc4)cc(=O)oc23)cc(OC)c1OC (centres undefined)	6%	-14	-10	18µM*	?	-12
Cc1ccc(CN2C(=O)CSC(C)C2=O)cc1 (centres undefined)	.	17	-11	3%	34%	8
COc1ccc([C@@H]2[C@@H]3C(=O)N(C(C)(C)C)C(=O)[C@@H]3[C@]3(Cc4ccc(Cl)cc4)C(=O)N(c4ccc(Br)cc4)C(=O)N23)cc1	.	-4	-25	?	?	-6
N#Cc1ccc(COC(=O)c2ccc3c(=O)[nH]c(CN4CCOCC4)nc3c2)cc1	12%	2	1	-8%	3%	0
CCOc1ccc(C(=O)NCCc2csc(-c3ccc(C(F)(F)F)cc3)n2)cc1OCC	-1%	.	.	15µM*	?	.
COc1ccc2c(c1)C(=O)N1[C@H]3c4cc(Cl)ccc4OC[C@@H]3[C@H](c3ccccc3)[C@]1(C)C(=O)N2	2%	-5	?	?	?	-8
COCC(=O)N1CCCC(C)(C(=O)Nc2cccc(Oc3ccccc3)c2)C1 (centres undefined)	.	4	-1	-13%	-20%	2
Cc1cccc([C@@H]2[C@@H]3C(=O)N(Cc4ccccc4)C(=O)[C@@H]3[C@]3(Cc4ccc(Cl)cc4)C(=O)N(c4cccc(Br)c4)C(=O)N23)c1	.	-5	-2	-12%	?	.
C=CCn1c(SCc2c(C(=O)OC)sc(N)c2C(=O)OC)nnc1-c1ccc(Br)cc1	-2%	-5	-10	18µM*	?	-6
COc1ccc(NC(=O)CSCC(=O)Nc2ccc(S(=O)(=O)N3CCCC3)cc2)cc1	4%	-1	0	-13%	-5%	3
CN(C)S(=O)(=O)c1ccc(N2CCOCC2)c(C(=O)NCc2ccc3c(c2)OCO3)c1	1%	6	-9	?	-8%	.
N#CC/C(N)=N/NC(=O)CCCNc1ncc(C(F)(F)F)cc1Cl	5%	-2	-24	?	16%	5
CC1OC(n2cc(F)c(=O)[nH]c2=O)C(O)C1O (centres undefined)	4%	.	.	3.7µM*	6.5µM*	.
SMILES	TDP1 inh	Six1-Eya2 inh	IL1B secr inh	TDP1 cell noCPT	DT40 TDP1 CPT	CtBP-E1A inh
CSCc1nnc(NC(=O)c2ccc(S(=O)(=O)N(C)C)cc2)o1	6%	-11	-17	?	?	-24
OCC1(CO)COC(c2ccccc2)=N1	2%	6	-7	14%	3%	-18
O=C(NCCc1ccccc1)C1CCN(Cc2cc3ccccc3n2Cc2ccccc2)CC1	3%	.	.	21µM*	?	.
Cc1ccc(S(=O)(=O)NCC(=O)NCC(=O)OC(C(=O)NC(N)=O)C(C)C)cc1C (centres undefined)	3%	14	10	5%	-4%	8
COc1cccc(NC(=O)CSc2nnc(-c3ccco3)c(-c3ccco3)n2)c1	.	?	-6	-30%	?	?
CCOC(=O)c1sc2ccccc2c1S(=O)(=O)N1CCN(c2ccccc2)CC1	-1%	.	.	?	?	.
CC1(C)N=C(SCC(=O)Nc2ccc(Cl)cc2)C(c2ccccc2)=N1	-5%	0	-87*	?	?	2
C=CCn1c(CSc2ccc(C)cc2)n[nH]c1=S	1%	-1	9	?	-24%	.
O=C(Cn1nc(-c2ccc(Cl)cc2)c2ccccc2c1=O)Nc1cccnc1	5%	-6	-10	-15%	?	-5
O=C(CSc1nnc(COc2ccc(Cl)cc2)o1)Nc1nccs1	.	-87*	-5	5%	3%	?
CNc1ccc(-c2cc(OC)ccc2OC)cn1	.	-6	-6	-14%	-15%	-3
Cc1nc(C)c2c(=O)cc(-c3ccccc3)[nH]c2n1	4%	2	42	5.6µM*	4.5µM*	4
CN(CC(=O)Nc1c(Cl)cccc1Cl)C(=O)c1cccc(S(=O)(=O)NCc2ccccc2)c1	1%	-5	13	?	?	1
O=C(CCCN1C(=O)c2cccc3cccc(c23)C1=O)N1CCN(c2ccccc2)CC1	3%	-3	-11	?	?	-18
COc1ccc(OC)c(NC(=O)c2cc(OC(C)=O)cc(C(=O)Nc3cc(OC)ccc3OC)c2)c1	.	0	-10	10µM*	?	.
COCCCNc1c2c(nc3ccccc13)CCC2	.	-15	33	?	?	-4
Cc1ccc(NC(=O)C2CCCN(S(=O)(=O)c3c(C)noc3/C=C/N(C)C)C2)cc1F (centres undefined)	11%	-3	-24	18µM*	?	0
O=S(=O)(CCN1CCN(C(c2ccccc2)c2ccccc2)CC1)C(F)(F)F	4%	4	-18	18µM*	7.3µM*	5

Screens: PubChem BioAssay, National Center for Advancing Translational Sciences (NCATS)
